Test results published in PubChem BioAssay (NCATS).
Where “and” joins values, the source holds several entries; their conditions need not be identical. Equal entries are not always repeated. Records with an inconclusive call do not appear. Entries that show only a call come without a potency. Calls of active or inactive are those of the source. Calls follow the shape of the dose curve; as a rule, active = well fitted inhibition curve with a large enough effect; inconclusive = small, poorly fitted or top-dose-only effect; inactive = no such curve, though single readings can be large or run the other way.

Assay: qHTS to identify inhibitors of the type 1 interferon - major histocompatibility complex class I in skeletal muscle: primary screen against the NCATS Mechanism Interrogation Plate v5.0 (MIPE) Libary (AID 1347411); also: nearly all actives have a fitted effect of over 65% in size
Details: iHSKM cells + IFN-b, HiBiT-tagged MHC-I luminescence, 24 h; series mostly up to 45.8 µM
From the text: Assay Submitter (PI): Travis B. Kinder Ph.D. & James Inglese Ph.D.
Assay Development and Screening Technology Laboratory (ADST)
National Center for Advancing Translational Sciences (NCATS), Rockville, MD
National Institute of Health (NIH), Bethesda, Maryland
Idiopathic inflammatory myopathies, collectively referred to as myositis, are a group of rare autoimmune diseases characterized by skeletal muscle inflammation, weakness, and usually accompanied by systemic pathologies of the skin, lungs, or vasculature. Current immunosuppressive therapies and glucocorticoids are often not curative and are accompanied by harsh side effects, especially in children with juvenile myositis. We initiated a drug repurposing and development program to identify more targeted, less toxic therapeutics to treat myositis. Although its cause is not known, muscle from a subset of patients have an abundance of the inflammatory type 1 interferon (IFN) and a down-stream product major histocompatibility complex class I (MHC class I), which are both thought to contribute to damage and weakness. We conducted quantitative high throughput screening on 6,576 compounds (4,679 unique) through a series of cell-based assays to identify those that inhibit the IFN-stimulated expression of MHC class I in muscle precursor cells (myoblasts). The compound identification and evaluation strategy utilized a primary screen with reporter-tagged MHC class I in genome-engineered myoblasts, ATP content counter screen for viability, HLA-ABC immunofluorescence secondary screen, and HLA-B RT-qPCR tertiary screen.
The primary screen utilized CRISPR/Cas9 genome-engineering of immortalized human myoblasts, C25cl48, where a pro-luminescent reporter HiBit was fused to the C-terminus of endogenous MHC class I allele HLA-B*08:01 (HLA-B HiBit myoblasts). HiBit is an 11 amino acid fragment of NanoLuc luminescent reporter (Promega Corporation), and when complexed to the larger LgBit fragment, the reconstituted enzyme produces light in the presence of furimazine substrate (Schwinn et al., 2018). Briefly, HLA-B HiBit myoblasts were plated into 1536-well plates, treated with 4.0 ng/ml human IFN-beta and 2,480 compounds from the NCATS Mechanism Interrogation Plate v5.0 (MIPE5.0) in an 11-point, 1:3 titration with a high final concentration of 46 uM. After 24 hrs of treatment, cells were assayed by Nano-Glo HiBiT Lytic Detection System (Promega) and luminescence measured by a ViewLux 1430 Ultra HTS (Perkin Elmer).
Schwinn MK, Machleidt T, Zimmerman K, Eggers CT, Dixon AS, Hurst R, Hall MP, Encell LP, Binkowski BF, Wood K V. 2018. CRISPR-Mediated Tagging of Endogenous Proteins with a Luminescent Peptide. ACS Chem Biol 13:467-474. doi:10.1021/acschembio.7b00549
PROTOCOL TABLE (as described by Inglese et al., 2007)
SEQUENCE No. (e.g., 1, 2, 3, etc.); […] (e.g., Cells, Incubation, Reagent, etc.); VALUE; DESCRIPTION
1a; Cells; 5 uL; Use a Multidrop Combi (Thermo Scientific) to seed 300 cells/well into 24 Greiner 1536 well white/solid bottom, high base, TC plates in 5 ul/well of iHSKM growth medium (GM) without dexamethasone into columns 1+2. Add metal lids with gas-exchange holes
1b; Cells; 5 uL; Use a Multidrop Combi (Thermo Scientific) to seed 300 cells/well into 24 Greiner 1536 well white/solid bottom, high base, TC plates in 5 ul/well of iHSKM GM without dexamethasone + 4 ng/ml IFN-b into columns 3 - 48. Add metal lids with gas-exchange holes
2; Incubate; 1 hr; Incubate at 37 C, 5% CO2, 95% RH
3; Compounds; 23 nl; Use Pin Tool (Wako) to transfer DMSO control, ruxolitinib IFN-b inhibitor control [High Concentration = 80 uM final, 16-pt, 1:2 in duplicate], and library compounds in DMSO
4; Incubate; 24 hrs; Incubate at 37 C, 5% CO2, 95% RH
5; Dispense; 2.5 ul; Use BioRAPTR FRD (Beckman Coulter) to add HiBit lytic reagent
6; Incubate; 10 min; Incubate in the dark at ambient temperature for lysis
7; Detector; 5 sec; Measure luminescence with ViewLux 1430 Ultra HTS (Perkin Elmer). […]
Potency is read from the fitted curve at half-maximal effect.

Row | Structure (SMILES) | Potency
1 | CCOCOC[C@H](C[C@H](C)C(=O)NO)NC(=O)c1ccc(Oc2ccccc2)cc1 | inactive
2 | COc1ccccc1C(=O)Nc1cc2c(cc1N1CCCCC1)n(C)c(=O)n2C | inactive
3 | CCn1c(=O)c2c(nc(/C=C/c3ccc(OC)c(OC)c3)n2C)n(CC)c1=O | inactive
4 | CN1C(=O)[C@@H](NC(=O)c2cc(Cc3ccccc3)on2)COc2ccccc21 | inactive
5 | O=C(/C=C/c1ccc2ccc(C(F)(F)F)cc2n1)c1ccncc1 | 5.23 µM (active)
6 | NCC(=O)Nc1cncc(-c2nn3c(=O)cc(N4CCNCC4)nc3s2)c1 | inactive
7 | Nc1nccc2c1ncn2[C@@H]1C=C(CO)[C@@H](O)[C@H]1O | inactive
8 | O=C(/C=C\n1cnc(-c2cc(C(F)(F)F)cc(C(F)(F)F)c2)n1)NNc1cnccn1 | 7.39 µM (active)
9 | CCc1cnn2c(NCc3ccc[n+]([O-])c3)cc(N3CCCC[C@H]3CCO)nc12 | 0.0052 µM (active)
10 | Cc1cc(Nc2cc(N)ncn2)c(=O)n2c1C(=O)NC21CCCCC1 | inactive
11 | CCN1C(=O)CNc2ncc(-c3ccc(-c4ncn[nH]4)nc3C)nc21 | 2.94 µM (active)
12 | COc1cccc(-c2c(C)n(Cc3c(F)cccc3C(F)(F)F)c(=O)n(C[C@H](NCCCC(=O)O)c3ccccc3)c2=O)c1F | inactive
13 | Nc1nc(F)nc2c1ncn2[C@@H]1O[C@H](COP(=O)(O)O)[C@@H](O)[C@@H]1O | inactive
14 | NC(CC1c2ccccc2Oc2ccccc21)(C(=O)O)C1CC1C(=O)O (stereo not given) | inactive
15 | Cc1ccc(-c2nc(N)nc3c2nnn3Cc2cccc(CO[C@H]3CCOC3)n2)o1 | inactive
16 | Cc1ncsc1-c1ccc([C@H](C)NC(=O)[C@@H]2C[C@@H](O)CN2C(=O)[C@@H](NC(=O)COCCCOCCNC(=O)C[C@@H]2N=C(c3ccc(Cl)cc3)c3c(sc(C)c3C)-n3c(C)nnc32)C(C)(C)C)cc1 | 0.208 µM (active)
17 | Cc1cc(C)c(CNC(=O)c2cc(-c3ccc(N4CCN(C)CC4)nc3)cc3c2c(C)cn3C(C)C)c(=O)[nH]1 | inactive
18 | CC(=NNC(=O)c1cccc(S(=O)(=O)N2CCOCC2)c1)c1cc(Cl)ccc1O | inactive
19 | CO[C@H]1/C=C/O[C@@]2(C)Oc3c(C)c(O)c4c(O)c(c5c(c4c3C2=O)=NC2(CCN(CC(C)C)CC2)N=5)NC(=O)/C(C)=C/C=C/[C@H](C)[C@H](O)[C@@H](C)[C@@H](O)[C@@H](C)[C@H](OC(C)=O)[C@@H]1C | inactive
20 | Cc1ccc(NS(=O)(=O)c2ccc3c(c2)C2C=CCC2C(c2ccc(C(=O)O)cc2)N3)cc1C (stereo not given) | inactive

Row | Structure (SMILES) | Potency
21 | C[C@H]1CC2[C@@H]3CCC4=CC(=O)C=C[C@]4(C)[C@@]3(F)[C@@H](O)C[C@]2(C)[C@@]1(O)C(=O)CO (stereo not given in full) | inactive
22 | O=C1S/C(=C\c2ccc(OCc3cccc(B(O)O)c3)cc2)C(=O)N1Cc1ccc(F)cc1 | inactive
23 | CCCNC(=O)[C@H]1O[C@@H]1C(=O)N[C@H](C(=O)N1CCC[C@H]1C(=O)OC)C(C)CC (stereo not given in full) | inactive
24 | COc1cc2c3c(n(CCCN4CCOCC4)c(=O)c2cc1OC)-c1cc2c(cc1C3=O)OCO2 | inactive
25 | CCNCCS(=O)(=O)NC[C@@]1(c2ccccc2)SC(NC(=O)C(C)(C)C)=NN1C(=O)C(C)(C)C | inactive
26 | CN(Cc1ccccc1)C(=O)c1ccc(S(=O)(=O)Nc2ccccc2)cc1 | inactive
27 | CCc1c(-c2ccccc2C)nc2c(C#N)c[nH]n2c1=O | 829 nM (active) and 1.31 µM (active)
28 | CC(=O)O/N=C1\C(=O)N(Cc2cc(Cl)ccc2Cl)c2ccc(Cl)cc21 | 14.7 µM (active)
29 | C=CC(=O)N1CCC(C2CCNc3c(C(N)=O)c(-c4ccc(Oc5ccccc5)cc4)nn32)CC1 (stereo not given) | inactive
30 | COc1cc2c(Oc3ccc4[nH]c(C)cc4c3F)ccnc2cc1OCC1(N)CC1 | inactive
31 | Cn1ncc(NC(=O)c2nc(-c3c(F)cccc3F)sc2N)c1N1CC[C@@H](N)[C@H](F)CC1 | inactive
32 | CNc1nc(-c2ccc3c(N)n[nH]c3c2)cc(N2C[C@@H](C(=O)NC3CCCCC3)CC[C@H]2C)n1 | 13.1 µM (active)
33 | C[C@@H]1CC(=O)Nc2cccc(-c3cnn(C(C)(C)C)c3)c2N1 | inactive
34 | Nc1nc(OC(c2ccc(-c3cccc(F)c3)cc2)C(F)(F)F)cc(-c2ccc(C[C@H](N)C(=O)O)cc2)n1 (stereo not given in full) | inactive
35 | CC(=O)N1c2ccc(-c3ccc(C(=O)O)cc3)cc2[C@H](Nc2ccc(Cl)cc2)C[C@@H]1C | inactive
36 | CC(=O)N[C@H]1CSSC[C@@H](C(N)=O)NC(=O)[C@H](C(C)C)NC(=O)[C@H](C)NC(=O)[C@H](Cc2cnc[nH]2)NC1=O | inactive
37 | CN(C(=O)CNC(=O)/C=C/c1cccc(Cl)c1)C1CCS(=O)(=O)CC1 | inactive
38 | CN1CCN(C(=O)c2ccc(-c3ccc4c(C=O)c(O)ccc4c3)s2)CC1 | 29.4 µM (active)
39 | Cc1[nH]c(/C=C2\C(=O)Nc3ccc(S(=O)(=O)Cc4c(Cl)cccc4Cl)cc32)c(C)c1C(=O)N1CCC[C@@H]1CN1CCCC1 | 5.23 µM (active)
40 | O=C(NO)c1cnc(NC2(c3cccc(F)c3)CCCCC2)nc1 | inactive
